# Assay results taken from PubChem BioAssay AID624352 (Sanford-Burnham Center for Chemical Genomics, 2012).
# In all, about 360,000 compounds went through this assay and about 2,600 (0.72%) were called active.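 The calls were made as follows: active = inhibition of the luminescence signal of 40% or more relative to plate controls, in a single-dose primary screen at 18.75 µM; inactive = the rest.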 The entries come from a sample that favours actives as a whole.
# Experiment: HIF-2a reporter inhibitors, primary screen, luminescence, 786-0 RCC cells (AID 624352)
# Conditions: 786-0 RCC cells HIF-2a reporter, luciferase luminescence, overnight; at 18.8 µM; active compounds read high
row,Compound,inhibition
1,O=C1CCC(CCC(=O)N2CCCC(C(=O)c3ccc(Cl)cc3)C2)=NN1 (stereo not given),-12.6% (inactive)
2,COc1ccc(-c2nc3ccc(Br)cn3c2Cc2ccc(C)cc2)cc1OC,-137% (inactive)
3,CC(C)CCOc1ccc(C(=O)C[N+]2(C)CCOCC2)cc1,12.3% (inactive)
4,CC(C)OCCCNC(=S)N1CCC(C(=O)c2ccc3c(c2)OCCO3)CC1,-5.91% (inactive)
5,CCC(=O)N(Cc1cc2ccccc2[nH]c1=O)c1ccc(OC)cc1,20.9% (inactive)
6,COc1ccc(/C=C2/SC(=O)N(CCCCCC(=O)Nc3ccccc3C(=O)O)C2=S)cc1,84.2% (active)
7,O=C(Nc1ccccc1)c1nnsc1S(=O)(=O)c1ccc(Cl)cc1,55.9% (active)
8,CCOC(=O)c1c(C)nn(-c2ncccc2NC(=O)CCC(=O)O)c1C,11.8% (inactive)
9,COCCNC(=O)c1ccccc1-c1nc(-c2ccccc2Cl)no1,-82.5% (inactive)
10,CCN1CCN(C(=O)C2(NC(=O)Nc3cccc(F)c3)CCCCC2)CC1,9.23% (inactive)
11,Cc1cccc(CS(=O)(=O)c2ncc(Cl)c(C(=O)Nc3ccc(F)cc3)n2)c1,86.1% (active)
12,CC(Sc1nncn1C)C(=O)NCCC1=CCCCC1 (stereo not given),1.01% (inactive)
13,Nc1c(-c2cccc(Cl)c2)cnn1-c1cccc([N+](=O)[O-])c1,-139% (inactive)
14,Cc1cc(NC(=O)COc2ccccc2C#N)no1,-198% (inactive)
15,O=C(CCl)Nc1ccc(Sc2ccc(NC(=O)CCl)cc2)cc1,58.1% (active)
16,Cn1c(=O)c2sccc2n(Cc2ccc(Br)cc2)c1=O,13.3% (inactive)
17,CN1C(=O)[C@H]2[C@@H](/C=C/c3ccccc3)N3C(=O)CN(Cc4ccc(-c5ccccc5)cc4)C(=O)[C@@]3(C)[C@H]2C1=O,-8.21% (inactive)
18,CCc1cc(CNC(=O)CC2C(=O)NCCN2Cc2ccccc2C(F)(F)F)on1 (stereo not given),7.76% (inactive)
19,COc1ccc(CC(N)c2csc(NC(=O)NC(c3ccccc3)c3ccccc3)n2)cc1 (stereo not given),4.75% (inactive)
20,CC1CN(C(=O)COC(=O)c2cccc(NS(=O)(=O)c3ccccc3)c2)CC(C)O1 (stereo not given),10.2% (inactive)
21,O=C1/C(=C\c2ccc([N+](=O)[O-])cc2)CS(=O)(=O)C/C1=C/c1ccc([N+](=O)[O-])cc1,92.6% (active)
22,CC(C)OCCCNC(=O)CNC(=O)c1cccs1,-6.91% (inactive)
23,CCCc1nc2c([nH]1)C(c1cccnc1)C(C#N)=C(N)O2 (stereo not given),20.2% (inactive)
24,c1c2c(cc3sc(N4CCCCC4)nc13)OCCO2,70.3% (active)
25,COC(=O)c1c(NC(=O)CCN2CCOCC2)sc2c1CCCC2,5.82% (inactive)
